ERa SRC1 inh – blocks coactivator binding to human estrogen receptor alpha; P03372; TR-FRET ER-alpha LBD / SRC-1 peptide, estradiol-bound; inhibition, % at 25.6 µM; 1.7% of 86,000 active; AID 629; in the data active = inhibition above about 50%
EphB4 ephrin blk – antagonists of human EphB4-ephrin-B2 interaction; P54760; EphB4 LBD / TNYL-RAW-Alexa532 peptide, fluorescence polarization; inhibition, % at 7 µM; 0.15% of 97,000 active; AID 720;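 active = inhibition above the screen-wide mean inhibition plus 3 SD, cut at about 15% in these data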
Target sequence (P54760 whole entry, looked up, the tested form may be a part): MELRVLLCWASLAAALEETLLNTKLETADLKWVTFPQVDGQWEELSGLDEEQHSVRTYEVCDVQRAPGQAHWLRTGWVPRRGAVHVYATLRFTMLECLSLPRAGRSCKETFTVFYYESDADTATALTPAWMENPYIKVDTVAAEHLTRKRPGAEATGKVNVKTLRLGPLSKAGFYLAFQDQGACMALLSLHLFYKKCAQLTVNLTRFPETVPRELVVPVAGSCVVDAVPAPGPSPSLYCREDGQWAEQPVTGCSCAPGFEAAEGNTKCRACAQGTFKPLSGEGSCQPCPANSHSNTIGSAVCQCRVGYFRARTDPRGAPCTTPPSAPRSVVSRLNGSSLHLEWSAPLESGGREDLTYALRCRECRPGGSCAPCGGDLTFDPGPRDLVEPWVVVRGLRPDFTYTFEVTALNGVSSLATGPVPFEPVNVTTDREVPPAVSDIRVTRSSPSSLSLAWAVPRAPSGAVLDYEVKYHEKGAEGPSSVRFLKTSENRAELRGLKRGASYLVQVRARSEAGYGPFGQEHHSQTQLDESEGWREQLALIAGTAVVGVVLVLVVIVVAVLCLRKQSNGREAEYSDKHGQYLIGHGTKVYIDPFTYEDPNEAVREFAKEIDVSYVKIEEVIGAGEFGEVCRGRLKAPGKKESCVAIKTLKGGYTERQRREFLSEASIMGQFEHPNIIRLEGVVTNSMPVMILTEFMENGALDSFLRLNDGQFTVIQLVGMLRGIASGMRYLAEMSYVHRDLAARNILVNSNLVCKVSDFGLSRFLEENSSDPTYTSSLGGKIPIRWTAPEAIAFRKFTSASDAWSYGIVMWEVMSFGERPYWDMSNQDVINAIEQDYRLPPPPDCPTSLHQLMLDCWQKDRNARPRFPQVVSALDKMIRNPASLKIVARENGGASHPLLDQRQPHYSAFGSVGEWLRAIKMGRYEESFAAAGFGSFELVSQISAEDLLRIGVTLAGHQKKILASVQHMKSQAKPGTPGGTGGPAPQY
ERb coact inh – ER-beta (human) coactivator binding inhibition; inhibition, % at 25.6 µM; AID 633; Q92731; TR-FRET ER-beta LBD / SRC1-Cy5 peptide binding; receptor agonist-loaded with 1 µM estradiol; 1.3% of 86,000 active;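 active = compounds whose percent inhibition of the receptor-coactivator binding signal exceeds about 50% in the single-dose screen, limit read from the data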
ERa SRC1 pot – ER-alpha (human) coactivator binding potentiation; TR-FRET ERalpha-LBD/SRC-Cy5 coactivator binding, 2 h; 100 = basal binding, no effect; coactivator binding (% of control), % at 25.6 µM; 1.3% of 86,000 active; in the data active = activity above about 200%;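 also: binding measured in presence of low estradiol as agonist stimulus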
Numbers stand for hits; - = inactive; . = no result given; [ ] = another dose, or the depositor's remark. Most compounds without a hit are left out; they make up all but 2.8% or so of the library.

SMILES	ERa SRC1 inh	EphB4 ephrin blk	ERb coact inh	ERa SRC1 pot
O=c1cc(CSc2nnnn2-c2ccccc2)nc(Nc2ccc(F)cc2)[nH]1	53	-	-	373
COc1cc(C(=O)N2CCCN(c3nc4cc(C)ccc4cc3C#N)CC2)cc(OC)c1OC	-	.	-	-
CSc1cccc(NC(=O)CN(c2ccccc2)S(=O)(=O)N(C)C)c1	50	-	-	-
CC(=O)c1cccc(NC(=O)CN(c2ccccc2)S(C)(=O)=O)c1	-	.	-	711[fluorescence artefact?]
Cc1nnc(N2C(=O)c3oc4ccccc4c(=O)c3C2c2ccco2)s1 (stereo not given)	-	.	62[fluorescence artefact?]	-
COc1ccc2nc3oc(C(=O)N4CCN(c5cccc(C(F)(F)F)c5)CC4)cc3cc2c1	66.2	-	-	-
Cn1cc(Br)c(C(=O)NC2CCCCC2)n1	-	-	-	-
CCOC(=O)c1sc(NC(=O)c2ccco2)nc1-c1ccccc1	-	-	-	271[fluorescence artefact?]
COC(=O)c1sccc1NC(=O)c1cc(OC)cc(OC)c1	-	-	-	440[fluorescence artefact?]
CCCc1cc(=O)[nH]c(SCc2cc(Cl)ccc2OC(F)F)n1	-	-	-	-
C=CCSc1nc2c(cc1C#N)CCC2	-	-	-	-
Cc1cc(C)c(C#N)c(SC2CCCCC2=O)n1 (stereo not given)	-	-	-	-
O=C(CSc1ncnc2c1oc1ccccc12)Nc1cccc(F)c1	-	-	50[fluorescence artefact?]	370[fluorescence artefact?]
NC(=O)C1CCN(C(=O)Cn2cccc2C(=O)c2ccccc2)CC1	-	-	-	-
CCc1c(C(=O)NNC(=S)NCCc2ccccc2)csc1C	.	-	.	.
O=C(Nc1ccc(-c2nc3ccccc3o2)cc1)c1ccc2c(c1)OCO2	57[fluorescence artefact?]	-	-	-
CC1CC(C)CN(C(=O)c2ccc3c(c2)N(Cc2ccccc2)CCS3)C1 (stereo not given)	-	-	-	-
Cc1cccc2cc(CN(Cc3nnnn3C3CCCCC3)C3CCCC3)c3nnnn3c12	-	-	-	-
Fc1ccc(Cn2nnnc2CN2CCN(C3CCCCC3)CC2)cc1	-	-	-	218[fluorescence artefact?]
COc1ccc(-c2cc(C(=O)Nc3cccc(C(C)=O)c3)no2)cc1	-	-	-	228.3[fluorescence artefact?]
CN(C)CCCOc1nc2c(c(=O)n(C)c(=O)n2C)n1C	-	-	-	-
CC(=O)c1ccc(Nc2ncnc3c2oc2ccccc23)cc1	-	-	-	346.2[fluorescence artefact?]
Cc1ccc(C)c(N2CCN(C(=O)c3ccc4nc(-c5ccco5)c(-c5ccco5)nc4c3)CC2)c1	-	-	-	-
C/C(N)=C(/C#N)C(=O)CSc1nc2ccc(C)cc2[nH]1	-	.	57[fluorescence artefact?]	-
CC(c1nnc(SCC(=O)N2CC(=O)Nc3ccccc32)n1Cc1ccccc1)N(C)C (stereo not given)	-	-	-	-
SMILES	ERa SRC1 inh	EphB4 ephrin blk	ERb coact inh	ERa SRC1 pot
CN(CC(O)COc1ccc(S(=O)(=O)N2CCOCC2)cc1)C1CCCCC1 (stereo not given)	-	-	78	-
Cc1ccc(-c2nc3ccccc3o2)cc1NC(=O)c1ccc2c(c1)OCO2	-	-	-	266
CCC(CC)C(=O)Nc1cc(C)c2c(=O)oc3ccccc3c2n1	-	.	-	-
C=CCn1c(=O)[nH]c2cc(C(=O)N3CCN(c4ccc(C(C)=O)cc4)CC3)ccc2c1=O	68	-	-	-
COc1ccc(C(=O)CSc2nnc(C3CCCCC3)n2N)c(OC)c1	68	.	-	-
Cc1cc(NC(=O)CSc2nc3ccc(Cl)cc3[nH]2)no1	-	-	-	-
CC(C)c1nnc(N2C(=O)c3oc4ccccc4c(=O)c3C2c2ccco2)s1 (stereo not given)	.	-	.	.
CC(=O)Nc1ccc(Nc2nc(C)nc3c2oc2ccccc23)cc1	-	-	-	-
CC1(C)C(O)=C(c2nc3ccccc3[nH]2)C(=N)N1c1ccccc1	-	-	-	-
Cc1cccc(NC(=O)CSc2ncnc3c2oc2ccccc23)c1	50[fluorescence artefact?]	-	58[fluorescence artefact?]	395[fluorescence artefact?]
Cc1cc(C)c(S(=O)(=O)c2ccccc2C)c(OCC(C)(C)C)n1	.	-	.	.
Cc1ccc2nc(N3CCN(S(=O)(=O)c4ccc5c(c4)OCCO5)CC3)c(C#N)cc2c1	-	-	56[fluorescence artefact?]	258[fluorescence artefact?]
c1coc(Cn2nnnc2CN2CCN(C3CCCC3)CC2)c1	-	-	-	-
COC(=O)c1sccc1NC(=O)c1sccc1C	-	-	-	-
CCCC1=C(C(=O)OCC)C(c2ccncc2)n2ncnc2N1 (stereo not given)	-	-	-	-
COC(=O)CCC/C=C1/SCC(NC(=O)c2ccccc2)C1O (stereo not given)	-	-	-	213
C/C(=N/NC(=O)c1cc2ccccc2cc1O)C1C(=O)c2ccccc2C1=O	78[fluorescence artefact?]	-	65[fluorescence artefact?]	-
Cc1cccc(-n2c(O)c(C=Nc3ccc4c(c3)OCO4)c3ccccc3c2=O)n1	70.9[fluorescence artefact?]	.	-	-
COc1ccc(-c2nnc3n2N=C(c2cccc(Br)c2)CS3)cc1OC	-	.	-	233
COc1ccc(NC(=O)N2CCc3ccccc32)cc1	-	-	-	-
N#Cc1cc2c(nc1SCc1cccnc1)CCC2	-	-	-	-
O=C(Cc1ccc(S(=O)(=O)N2CCOCC2)s1)Nc1nc2c(s1)CCCC2	82.8	-	81.3[fluorescence artefact?]	-
O=C(Nc1ccc(O)cc1C(=O)O)c1ccc2c(c1)C(=O)N(Cc1ccco1)C2=O	-	-	54	-
COc1ccc(N(C(=O)c2ccco2)C(C(=O)NC2CCCC2)c2ccc(N(C)C)cc2)cc1OC (stereo not given)	-	-	-	-
Cc1ccc(N2CCn3c2nc2c3c(=O)n(CCc3ccccc3)c(=O)n2C)cc1	60[fluorescence artefact?]	.	-	-
SMILES	ERa SRC1 inh	EphB4 ephrin blk	ERb coact inh	ERa SRC1 pot
CCOC(=O)CCn1cc(F)c(=O)n(Cc2ccccc2)c1=O	-	-	-	238[fluorescence artefact?]
COc1ccccc1NC(=O)CSc1ncnc2c1oc1ccccc12	-	-	-	-
CCOC(=O)C1=C(O)/C(=C/c2cc(OC)c(OC)c(OC)c2)SC1=Nc1ccc(OC)cc1	.	-	.	.
ON=Cc1cccn1-c1ccccc1	-	-	-	-
CCOC(=O)c1ccc(NC(=O)c2c(O)c3ccccc3n(C)c2=O)cc1	63.0	.	-	-
CCOC(=O)c1ccc(NC(=O)CSc2nnc(-c3cccs3)n2CC)cc1	-	-	-	384[fluorescence artefact?]
COC(=O)c1ccc(C(=O)OC)c(NC(=O)c2cc3ccccc3o2)c1	-	-	-	364[fluorescence artefact?]
Cc1cc(C(=O)Nc2sc3c(c2C#N)CCCC3)no1	-	.	-	-
O=C(c1ccccc1)c1nn(-c2ccc(Cl)cc2)cc1C(=O)c1cc2ccccc2oc1=O	.	-	.	.
CC(=O)OC1=C(C#N)Cn2ccc3cccc1c32	61[fluorescence artefact?]	-	-	-
O=C(O)COc1ccc2c3c(c(=O)oc2c1)CCC3	-	-	-	-
CC1(C)Oc2ccc(NC(=O)c3ccco3)cc2O1	-	-	-	-
O=C1c2ccsc2SCCN1Cc1cccc(Cl)c1	-	-	-	-
COc1ccc(NC(=O)CSc2nnc(-c3cccs3)n2-c2ccccc2)cc1	-	-	-	323[fluorescence artefact?]

Screening data (PubChem BioAssay)
